The values that follow come from the supplement of paper PMC11001985.

Unmarked numbers belong to inactive results.

Sequence of UniProt P09382 (P09382 whole entry): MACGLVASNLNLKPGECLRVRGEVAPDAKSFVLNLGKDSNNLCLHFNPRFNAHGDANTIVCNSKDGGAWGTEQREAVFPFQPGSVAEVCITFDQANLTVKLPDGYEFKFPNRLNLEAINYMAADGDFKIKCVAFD
Sequence of UniProt Q9UKV3 (Q9UKV3 whole entry): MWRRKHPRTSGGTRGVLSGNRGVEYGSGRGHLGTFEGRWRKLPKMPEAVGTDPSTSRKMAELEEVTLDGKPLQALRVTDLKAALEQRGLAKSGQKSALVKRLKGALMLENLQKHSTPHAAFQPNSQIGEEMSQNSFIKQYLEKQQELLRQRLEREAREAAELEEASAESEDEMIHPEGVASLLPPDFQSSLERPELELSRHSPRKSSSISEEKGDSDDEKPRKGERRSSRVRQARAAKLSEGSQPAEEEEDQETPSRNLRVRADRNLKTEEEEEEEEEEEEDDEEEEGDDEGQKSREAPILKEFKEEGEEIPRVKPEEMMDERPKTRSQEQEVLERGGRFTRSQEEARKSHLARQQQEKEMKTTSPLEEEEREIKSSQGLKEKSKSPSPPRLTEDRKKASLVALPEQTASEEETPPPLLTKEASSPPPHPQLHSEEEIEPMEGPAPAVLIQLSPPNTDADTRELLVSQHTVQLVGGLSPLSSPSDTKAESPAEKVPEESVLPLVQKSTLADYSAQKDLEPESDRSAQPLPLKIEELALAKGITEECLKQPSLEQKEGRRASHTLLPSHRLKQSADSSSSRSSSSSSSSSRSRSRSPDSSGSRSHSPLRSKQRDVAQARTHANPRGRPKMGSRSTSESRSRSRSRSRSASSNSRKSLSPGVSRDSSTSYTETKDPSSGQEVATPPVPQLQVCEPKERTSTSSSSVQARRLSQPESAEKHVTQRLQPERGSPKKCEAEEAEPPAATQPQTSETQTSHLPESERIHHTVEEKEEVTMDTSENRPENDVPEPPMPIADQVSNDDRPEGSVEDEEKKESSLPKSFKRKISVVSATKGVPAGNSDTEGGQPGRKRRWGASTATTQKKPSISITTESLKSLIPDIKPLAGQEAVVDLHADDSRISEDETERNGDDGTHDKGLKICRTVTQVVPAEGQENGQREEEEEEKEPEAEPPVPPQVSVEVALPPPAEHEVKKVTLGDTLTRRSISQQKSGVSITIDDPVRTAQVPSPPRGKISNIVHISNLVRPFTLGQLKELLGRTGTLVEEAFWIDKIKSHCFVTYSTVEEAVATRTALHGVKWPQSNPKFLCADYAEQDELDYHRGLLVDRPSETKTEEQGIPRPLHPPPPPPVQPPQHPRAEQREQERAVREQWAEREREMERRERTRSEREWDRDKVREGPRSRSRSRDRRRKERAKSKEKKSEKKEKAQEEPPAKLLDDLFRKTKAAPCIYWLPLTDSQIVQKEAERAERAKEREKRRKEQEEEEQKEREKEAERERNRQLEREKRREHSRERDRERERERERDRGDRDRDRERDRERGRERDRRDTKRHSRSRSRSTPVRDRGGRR
Sequence of UniProt P08195 (P08195 whole entry): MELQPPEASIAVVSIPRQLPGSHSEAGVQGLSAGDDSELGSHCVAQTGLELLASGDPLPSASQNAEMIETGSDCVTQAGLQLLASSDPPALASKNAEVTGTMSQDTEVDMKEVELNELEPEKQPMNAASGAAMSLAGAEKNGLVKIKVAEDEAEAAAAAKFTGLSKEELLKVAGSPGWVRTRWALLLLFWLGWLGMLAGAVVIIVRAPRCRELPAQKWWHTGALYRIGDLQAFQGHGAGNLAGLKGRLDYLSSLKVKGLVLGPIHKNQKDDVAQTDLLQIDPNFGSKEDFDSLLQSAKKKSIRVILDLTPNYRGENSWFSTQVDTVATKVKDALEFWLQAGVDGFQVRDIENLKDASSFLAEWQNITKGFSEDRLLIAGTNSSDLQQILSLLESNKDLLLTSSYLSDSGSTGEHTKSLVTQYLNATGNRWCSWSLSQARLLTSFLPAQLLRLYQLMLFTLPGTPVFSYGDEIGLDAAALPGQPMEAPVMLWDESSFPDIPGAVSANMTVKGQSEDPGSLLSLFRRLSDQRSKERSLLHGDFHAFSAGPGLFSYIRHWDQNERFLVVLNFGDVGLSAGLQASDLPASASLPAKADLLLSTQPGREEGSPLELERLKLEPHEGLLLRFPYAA
Sequence of UniProt P61769 (P61769 whole entry): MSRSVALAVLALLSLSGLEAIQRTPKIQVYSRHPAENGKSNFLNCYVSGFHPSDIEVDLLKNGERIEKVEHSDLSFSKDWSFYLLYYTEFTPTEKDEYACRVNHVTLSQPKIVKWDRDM
Sequence of UniProt P50454 (P50454 whole entry): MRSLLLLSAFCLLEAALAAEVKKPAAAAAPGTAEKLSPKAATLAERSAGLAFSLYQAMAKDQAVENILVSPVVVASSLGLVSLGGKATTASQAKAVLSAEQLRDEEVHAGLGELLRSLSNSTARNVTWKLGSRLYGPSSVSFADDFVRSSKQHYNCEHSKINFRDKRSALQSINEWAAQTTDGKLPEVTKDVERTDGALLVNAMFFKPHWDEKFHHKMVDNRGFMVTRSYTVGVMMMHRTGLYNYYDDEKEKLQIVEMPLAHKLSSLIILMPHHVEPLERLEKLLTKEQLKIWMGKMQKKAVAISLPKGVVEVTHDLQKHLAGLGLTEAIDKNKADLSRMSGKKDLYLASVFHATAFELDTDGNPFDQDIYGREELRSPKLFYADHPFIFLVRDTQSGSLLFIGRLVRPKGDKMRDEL
Sequence of UniProt P35052 (P35052 whole entry): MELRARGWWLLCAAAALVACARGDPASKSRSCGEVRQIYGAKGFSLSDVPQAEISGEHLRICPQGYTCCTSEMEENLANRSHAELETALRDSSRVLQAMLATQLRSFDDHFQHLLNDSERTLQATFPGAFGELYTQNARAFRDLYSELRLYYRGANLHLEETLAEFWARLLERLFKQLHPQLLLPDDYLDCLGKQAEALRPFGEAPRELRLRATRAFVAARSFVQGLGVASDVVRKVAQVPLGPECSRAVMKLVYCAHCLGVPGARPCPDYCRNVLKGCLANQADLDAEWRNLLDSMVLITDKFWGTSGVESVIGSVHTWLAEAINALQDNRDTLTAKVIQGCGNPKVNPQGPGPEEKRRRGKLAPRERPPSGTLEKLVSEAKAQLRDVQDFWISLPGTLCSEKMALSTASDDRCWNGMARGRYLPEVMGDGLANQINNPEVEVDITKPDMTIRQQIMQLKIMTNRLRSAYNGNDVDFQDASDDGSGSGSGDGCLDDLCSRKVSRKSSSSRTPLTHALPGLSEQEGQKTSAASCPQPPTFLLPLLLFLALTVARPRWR
Sequence of UniProt P06756 (P06756 whole entry): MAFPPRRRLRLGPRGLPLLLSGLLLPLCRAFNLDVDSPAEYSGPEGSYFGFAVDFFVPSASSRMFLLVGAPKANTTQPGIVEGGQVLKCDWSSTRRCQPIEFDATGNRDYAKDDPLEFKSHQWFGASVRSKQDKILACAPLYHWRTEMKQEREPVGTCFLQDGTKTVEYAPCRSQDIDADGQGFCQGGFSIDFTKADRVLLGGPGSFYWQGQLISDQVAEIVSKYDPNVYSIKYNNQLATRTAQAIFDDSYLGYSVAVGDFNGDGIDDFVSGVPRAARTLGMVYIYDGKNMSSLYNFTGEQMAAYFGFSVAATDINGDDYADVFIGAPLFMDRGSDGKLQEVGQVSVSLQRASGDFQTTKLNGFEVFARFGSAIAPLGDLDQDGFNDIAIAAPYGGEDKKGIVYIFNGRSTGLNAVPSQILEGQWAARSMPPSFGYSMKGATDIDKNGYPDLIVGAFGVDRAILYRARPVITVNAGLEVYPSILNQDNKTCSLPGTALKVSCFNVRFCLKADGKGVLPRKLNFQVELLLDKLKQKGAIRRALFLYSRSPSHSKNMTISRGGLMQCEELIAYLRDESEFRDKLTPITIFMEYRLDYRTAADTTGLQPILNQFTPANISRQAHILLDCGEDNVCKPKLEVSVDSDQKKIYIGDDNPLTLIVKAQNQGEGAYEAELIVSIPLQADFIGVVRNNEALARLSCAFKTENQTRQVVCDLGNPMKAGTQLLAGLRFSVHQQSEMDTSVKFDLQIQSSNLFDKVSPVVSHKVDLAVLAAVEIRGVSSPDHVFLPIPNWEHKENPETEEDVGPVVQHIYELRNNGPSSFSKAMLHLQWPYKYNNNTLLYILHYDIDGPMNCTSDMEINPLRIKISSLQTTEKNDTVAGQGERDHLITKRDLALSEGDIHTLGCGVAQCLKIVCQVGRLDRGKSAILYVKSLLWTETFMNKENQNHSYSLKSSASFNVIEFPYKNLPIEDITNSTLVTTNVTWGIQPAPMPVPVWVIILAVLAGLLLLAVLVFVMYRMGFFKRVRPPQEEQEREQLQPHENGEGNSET
Sequence of UniProt Q01844 (Q01844 whole entry): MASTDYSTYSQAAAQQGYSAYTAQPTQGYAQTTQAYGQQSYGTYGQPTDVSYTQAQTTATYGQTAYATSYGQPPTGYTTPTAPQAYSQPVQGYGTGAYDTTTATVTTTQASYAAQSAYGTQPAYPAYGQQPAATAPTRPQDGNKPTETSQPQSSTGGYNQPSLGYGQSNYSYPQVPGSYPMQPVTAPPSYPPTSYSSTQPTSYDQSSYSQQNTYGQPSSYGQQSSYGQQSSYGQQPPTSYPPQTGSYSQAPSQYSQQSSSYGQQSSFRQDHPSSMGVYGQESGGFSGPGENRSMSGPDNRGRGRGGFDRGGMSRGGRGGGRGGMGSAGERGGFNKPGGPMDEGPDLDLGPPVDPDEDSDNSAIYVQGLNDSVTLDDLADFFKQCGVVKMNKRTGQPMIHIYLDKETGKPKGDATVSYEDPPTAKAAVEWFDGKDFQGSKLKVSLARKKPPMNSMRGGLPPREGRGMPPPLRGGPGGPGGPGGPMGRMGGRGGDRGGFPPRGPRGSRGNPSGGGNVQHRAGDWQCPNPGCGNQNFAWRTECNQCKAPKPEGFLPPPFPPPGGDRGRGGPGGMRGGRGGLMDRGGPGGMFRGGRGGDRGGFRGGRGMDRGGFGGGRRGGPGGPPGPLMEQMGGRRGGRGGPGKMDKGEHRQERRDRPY

Compound in this test: C#CCNC(=O)CCSSCCC(=O)NCCc1ccc(C=O)c(C=O)c1
In words: lysine labeling ratio R10:1 (500 µM / 50 µM probe), SILAC-ABPP in living cells; higher = lower intrinsic lysine reactivity toward the probe, active = 2 or less. Particulars: HeLa; probe concentrations 500 vs 50 µM. In short, it runs like this: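 With forward and reverse label swaps, light and heavy SILAC HeLa cells, alive and in PBS at room temperature, were exposed to either 500 µM or 50 µM of an alkyne-tagged lysine probe bearing a disulfide link. After mixing, lysates were clicked to biotin-azide, cut with trypsin, pulled down on neutravidin, freed with DTT, alkylated and analysed on a TIMS-TOF Pro by LC-MS/MS. The per-lysine value R is the median over forward and reverse replicates of the filtered median high-probe/low-probe MS1 peptide ratio. It is capped at 20.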
On to “MSN (lysine site: K391) (UniProt P26038)”, for which the “lysine labeling ratio R10:1” value was 1.79 (active). In the case of “DSG2 (lysine site: K254) (UniProt Q14126)” it was 8.19. Take “SLC3A2 (lysine site: K300) (UniProt P08195)”: the “lysine labeling ratio R10:1” value is 6.33.

Take UniProt Q15149 (lysine site: K2037): the “lysine labeling ratio R10:1” value is 1.95 (active). The result for “FLNB (lysine site: K697) (UniProt O75369)” reads 2.95; that for “IGF2R (lysine site: K1862) (UniProt P11717)”, 1.81 (active). “LGALS1 (lysine site: K130) (UniProt P09382)”: the “lysine labeling ratio R10:1” value is 2.14. Consider “IGF1R (lysine site: K665) (UniProt P08069)”, for which the “lysine labeling ratio R10:1” value was 1.28 (active). In the case of “SERPINH1 (lysine site: K413) (UniProt P50454)” it was 4.84; in that of “CTTN (lysine site: K235) (UniProt Q14247)”, 1.56 (active); in that of UniProt P61978 (lysine site: K179), 3.68. In the case of “EPHB4 (lysine site: K486) (UniProt P54760)” it was 4.21; in that of UniProt P62277 (lysine site: K9), 2.44. The result for “SERBP1 (lysine site: K303) (UniProt Q8NC51)” reads 2.74.

Take “KRT18 (lysine site: K317) (UniProt P05783)”: the “lysine labeling ratio R10:1” value is 7.92. In the case of “GAPDH (lysine site: K194) (UniProt P04406)” it was 6.75; in that of “JPT2 (lysine site: K90) (UniProt Q9H910)”, 5.53; in that of “PDCD6IP (lysine site: K690) (UniProt Q8WUM4)”, 2.89. The result for “EWSR1 (lysine site: K644) (UniProt Q01844)” reads 1.76 (active); that for “PGK1 (lysine site: K361) (UniProt P00558)”, 3.45; that for UniProt Q96TA1 (lysine site: K322), 5.91. The result for “ITGAV (lysine site: K338) (UniProt P06756)” reads 3.21; that for “ACIN1 (lysine site: K143) (UniProt Q9UKV3)”, 0.535 (active). “SLC25A5 (lysine site: K245) (UniProt P05141)”: the “lysine labeling ratio R10:1” value was 2.26. In the case of “APOO (lysine site: K51) (UniProt Q9BUR5)” it was 0.799 (active); in that of “PSMB4 (lysine site: K201) (UniProt P28070)”, 3.87. In the case of “B2M (lysine site: K114) (UniProt P61769)” it was 15.6. With “TXNRD1 (lysine site: K396) (UniProt Q16881)”, the “lysine labeling ratio R10:1” value is 2.09. The result for “CFL1 (lysine site: K164) (UniProt P23528)” reads 4.91.

Turning to “RPL3 (lysine site: K229) (UniProt P39023)”, the “lysine labeling ratio R10:1” value was 1.36 (active). As for UniProt Q6PIU2 (lysine site: K359), the “lysine labeling ratio R10:1” value is 1.48 (active).

For the target “MYH9 (lysine site: K1338) (UniProt P35579)”, the “lysine labeling ratio R10:1” value is 1.98 (active). The result for “DIABLO (lysine site: K219) (UniProt Q9NR28)” reads 1.92 (active); that for “SCARB1 (lysine site: K288) (UniProt Q8WTV0)”, 0.704 (active). For UniProt Q8WXD0 (lysine site: K130), the “lysine labeling ratio R10:1” value is 1.74 (active).

Regarding “LGALS3BP (lysine site: K427) (UniProt Q08380)”, the “lysine labeling ratio R10:1” value was 2.98. The result for UniProt P61978 (lysine site: K422) reads 4.02; that for “NRP1 (lysine site: K504) (UniProt O14786)”, 6.03. The result for “GPC1 (lysine site: K277) (UniProt P35052)” reads 2.26; that for UniProt P62987 (lysine site: K93), 5.44.
